Several values for one entry are separate records, joined by “and”; a condition that tells them apart may be missing. Identical values can stand only once. Values without a mark were called inactive. Records with an inconclusive call do not appear. Activity calls are given as the source filed them. The call rests on the fitted dose curve; in most records, active means well fitted curve in the direction sought with a large enough effect in the repeat runs; inconclusive means weak or mixed curves; inactive means no such curve, though single readings can be large; an effect the other way counts as inactive or inconclusive.
experiment: A CellTox Green Cytotoxicity Assay to monitor cytotoxicity in HepG2 cells - 40 hour (AID 1224879); conditions: CellTox Green fluorescence; series mostly up to 76.8 µM; cytotoxicity increase: at the top concentration; further: nearly all actives have a fitted effect of over 40% in size; further: potency means the concentration at half of the fitted maximal effect
Procedure, shortened: (§1)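 HepG2 cells, 600/well, preincubated 5 h with CellTox Green dye, then exposed to Tox21 compounds in DMSO at 37 C for up to 40 h. Dead-cell DNA fluorescence read at the indicated time point.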
On the % scale 0 is the no-effect control and ±100 the full control effect.

Structure (SMILES)	Potency	cytotoxicity increase
CCC[CH2][Sn]([CH2]CCC)([CH2]CCC)[O]C(=O)c1ccccc1	0.549 µM (active)	
CCCCCCCCCCBr		18.2%
Oc1ccc(I)cc1		12.7%
O=c1[nH]c2ccccc2n1CCCN1CCC(n2c(=O)[nH]c3cc(Cl)ccc32)CC1	23.9 µM (active)	
Cc1cc(Cl)ccc1O[C@H](C)C(=O)O		-12.7%
CCCCCCCCCCCCCN1CC(C)OC(C)C1 (stereo not given)		0.71%
O=c1ssc(Cl)c1Cl	19.5 µM (active)	
C[C@@H](Oc1ccc(Cl)cc1Cl)C(=O)O		-11.7%
COP(=O)(CCC(=O)NCO)OC		-6.78%
C=COCCCl		-10.1%
CNC(C)Cc1ccc2c(c1)OCO2 (stereo not given)		19.7%
CCCSP(=O)(OCC)SCCC		0.404%
CCS(=O)(=O)c1cccnc1S(=O)(=O)NC(=O)Nc1nc(OC)cc(OC)n1		-0.0893%
CCCCCCCCCCCCCCCC[N+](C)(C)C	21.1 µM (active) and 13.8 µM (active) and 21.3 µM (active)	
O=c1[nH]c2ccccc2n1C1CCN(CCCC(c2ccc(F)cc2)c2ccc(F)cc2)CC1	19.5 µM (active) and 21.3 µM (active)	
CCOP(=S)(OCC)SCS(=O)(=O)C(C)(C)C		0.975%
CC(=O)Nc1ccc2c(c1)Cc1ccccc1-2		-1.21%

experiment: qHTS RealTime-Glo MT Cell Viability Assay in HEK293 cells - 0 hour (AID 1224880); conditions: RealTime-Glo luminescence; series mostly up to 76.8 µM; activity change, negative = cytotoxicity: at the top concentration; further: nearly all actives have a fitted effect of over 45% in size; further: potency means the concentration at half of the fitted maximal effect; on activity change, negative = cytotoxicity: top concentration of the series differs between compounds
Procedure, shortened: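 600 cells/well were plated with the nonlytic NanoLuc/prosubstrate reagent, pre-incubated 5 h, then given 23 nL of compound in DMSO. Incubation at 37 C for 40 h, with luminescence from viable-cell-reduced substrate read repeatedly from 0 h.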

Structure (SMILES)	activity change, negative = cytotoxicity	Potency
COC[C@H](C)N(C(=O)CCl)c1c(C)csc1C	8.9%	
Cc1cc(C)cc(OP(=O)(Oc2cc(C)cc(C)c2)Oc2cc(C)cc(C)c2)c1	-8.33%	
COP(N)(=S)OC	-3.27%	
NNC(=O)c1ccccc1	-2.51%	
N#Cc1ccccc1N	-0.26%	
O=C(CCCN1CCC2(CC1)C(=O)NCN2c1ccccc1)c1ccc(F)cc1	-10% [at 35.3 µM]	
CC(C)(C)OO	6.15%	
C[C@]12CC[C@@H]3c4ccc(OC(=O)N(CCCl)CCCl)cc4CC[C@H]3[C@@H]1CC[C@@H]2O	-6.53% [at 35.3 µM]	
ClC1=C(Cl)[C@]2(Cl)[C@@H]3[C@@H]4C[C@@H]([C@H]5O[C@@H]45)[C@@H]3[C@@]1(Cl)C2(Cl)Cl	-2.13%	
CCOCCOC(C)=O	-14.9%	
CCCCCCCCCCBr	1.04%	
O=c1[nH]c2ccccc2n1CCCN1CCC(n2c(=O)[nH]c3cc(Cl)ccc32)CC1	-10.1% [at 35.3 µM]	
CCCCCCCCCCCCCN1CC(C)OC(C)C1 (stereo not given)	15%	
O=c1ssc(Cl)c1Cl		24.5 µM (active)
C[C@@H](Oc1ccc(Cl)cc1Cl)C(=O)O	-13.5%	
COP(=O)(CCC(=O)NCO)OC	2.04%	
CNC(C)Cc1ccc2c(c1)OCO2 (stereo not given)	-0.147%	
CCCSP(=O)(OCC)SCCC	0.395%	
O=c1[nH]c2ccccc2n1C1CCN(CCCC(c2ccc(F)cc2)c2ccc(F)cc2)CC1		inactive
CCOP(=S)(OCC)SCS(=O)(=O)C(C)(C)C	-8.5%	

experiment: A CellTox Green Cytotoxicity Assay to monitor cytotoxicity in HEK293 cells - 32 hour (AID 1224881); conditions: CellTox Green fluorescence; series mostly up to 76.8 µM; cytotoxicity increase: at the top concentration; further: nearly all actives have a fitted effect of over 40% in size; further: potency means the concentration at half of the fitted maximal effect
Procedure, shortened: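 HEK293 cells, 600/well, were preincubated 5 hours and then exposed to compounds at 37 C for up to 40 hours. A cell-impermeant cyanine dye staining dead-cell DNA was read by fluorescence at 0, 8, 16, 24, 32 and 40 h time points.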

Structure (SMILES)	Potency	cytotoxicity increase
CCCCCCCCCCCCCCCCCCn1cc[n+](C)c1	19.4 µM (active)	
C[C@H]1CC[C@@H]2[C@@H](C)[C@H]3[C@H](C[C@H]4[C@@H]5CC=C6CC(O[C@@H]7O[C@H](CO)[C@H](O)[C@H](O[C@@H]8O[C@H](CO)[C@@H](O)[C@H](O)[C@H]8O)[C@H]7O[C@H]7O[C@@H](C)[C@H](O)[C@@H](O)[C@H]7O)CC[C@]6(C)[C@H]5CC[C@]34C)N2C1 (stereo not given in full)	5.06 µM (active)	
Cc1ccc(C(=O)Cl)cc1		2.8%
CCN		15.4%
CN(CCCC(O)c1cccnc1)N=O (stereo not given)		-0.147%
S=C=Nc1cccc2ccccc12		-3.7%
O=C(CCCN1CCC2(CC1)C(=O)NCN2c1ccccc1)c1ccc(F)cc1		31.1% [at 35.3 µM]
CC(C)(C)OO		-11.6%
C[C@]12CC[C@@H]3c4ccc(OC(=O)N(CCCl)CCCl)cc4CC[C@H]3[C@@H]1CC[C@@H]2O		-11.9% [at 35.3 µM]
ClCCN1CCOCC1		-9.55%
[Hg+2].[I-].[I-]	21.9 µM (active)	
Cl/C=C\CCl		21%
CC(O)C#N (stereo not given)		-1.81%
c1ccc(OCC2CO2)cc1 (stereo not given)		-10.6%
ClC1=C(Cl)[C@]2(Cl)[C@@H]3[C@@H]4C[C@@H]([C@H]5O[C@@H]45)[C@@H]3[C@@]1(Cl)C2(Cl)Cl	43.6 µM (active)	
CCOCCOC(C)=O		2.21%
CCC[CH2][Sn]([CH2]CCC)([CH2]CCC)[O]C(=O)c1ccccc1	0.977 µM (active)	
Oc1ccc(I)cc1		9.48%
Cc1cc(Cl)ccc1O[C@H](C)C(=O)O		-16.1%
C[C@@H](Oc1ccc(Cl)cc1Cl)C(=O)O		0.0036%
C=COCCCl		0.0623%
CCS(=O)(=O)c1cccnc1S(=O)(=O)NC(=O)Nc1nc(OC)cc(OC)n1		-15.2%
CCCCCCCCCCCCCCCC[N+](C)(C)C	23.7 µM (active) and 43.6 µM (active) and 23.9 µM (active)	
CC(=O)Nc1ccc2c(c1)Cc1ccccc1-2		-4.09%

experiment: A CellTox Green Cytotoxicity Assay to monitor cytotoxicity in HepG2 cells - 0 hour (AID 1224882); conditions: CellTox Green fluorescence; series mostly up to 76.8 µM; cytotoxicity: at the top concentration; further: nearly all actives have a fitted effect of over 35% in size
Procedure, shortened: as §1

Structure (SMILES)	cytotoxicity	Potency
CCCCCCCCCCCCCCCCCCn1cc[n+](C)c1	7.6%	
COC[C@H](C)N(C(=O)CCl)c1c(C)csc1C	3.28%	
C[C@H]1CC[C@@H]2[C@@H](C)[C@H]3[C@H](C[C@H]4[C@@H]5CC=C6CC(O[C@@H]7O[C@H](CO)[C@H](O)[C@H](O[C@@H]8O[C@H](CO)[C@@H](O)[C@H](O)[C@H]8O)[C@H]7O[C@H]7O[C@@H](C)[C@H](O)[C@@H](O)[C@H]7O)CC[C@]6(C)[C@H]5CC[C@]34C)N2C1 (stereo not given in full)	2.67%	
Cc1cc(C)cc(OP(=O)(Oc2cc(C)cc(C)c2)Oc2cc(C)cc(C)c2)c1	-2.79%	
Cc1ccc(C(=O)Cl)cc1	4.25%	
COP(N)(=S)OC	4.25%	
NNC(=O)c1ccccc1	-0.0799%	
CCN	-0.218%	
N#Cc1ccccc1N	0.861%	
CN(CCCC(O)c1cccnc1)N=O (stereo not given)	-11.3%	
S=C=Nc1cccc2ccccc12	8.62%	
O=C(CCCN1CCC2(CC1)C(=O)NCN2c1ccccc1)c1ccc(F)cc1	-5.53% [at 35.3 µM]	
[Hg+2].[I-].[I-]	4.38%	
Cl/C=C\CCl	-1.36%	
c1ccc(OCC2CO2)cc1 (stereo not given)	-7.76%	
CCC[CH2][Sn]([CH2]CCC)([CH2]CCC)[O]C(=O)c1ccccc1	1.4%	
Oc1ccc(I)cc1	3.17%	
O=c1[nH]c2ccccc2n1CCCN1CCC(n2c(=O)[nH]c3cc(Cl)ccc32)CC1	-17.9% [at 35.3 µM]	
Cc1cc(Cl)ccc1O[C@H](C)C(=O)O	-3.39%	
CCCCCCCCCCCCCN1CC(C)OC(C)C1 (stereo not given)	1.15%	
O=c1ssc(Cl)c1Cl	-7.44%	
C[C@@H](Oc1ccc(Cl)cc1Cl)C(=O)O	-7.35%	
COP(=O)(CCC(=O)NCO)OC	-0.17%	
C=COCCCl	-5.58%	
CNC(C)Cc1ccc2c(c1)OCO2 (stereo not given)	-3.88%	
CCCSP(=O)(OCC)SCCC	4.81%	
O=c1[nH]c2ccccc2n1C1CCN(CCCC(c2ccc(F)cc2)c2ccc(F)cc2)CC1		inactive
CCOP(=S)(OCC)SCS(=O)(=O)C(C)(C)C	0.624%	
CC(=O)Nc1ccc2c(c1)Cc1ccccc1-2	-9.23%	

From PubChem BioAssay (Tox21)
